From PubChem BioAssay AID2435 (The Scripps Research Institute Molecular Screening Center, 2010)
About 1,000 (0.31%) of roughly 320,000 compounds were called active. Many of the other results were omitted from the sample, so actives are more common in it than they were. A number with no mark means an inactive call.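 How the source made its calls: active means activation above the mean of all tested compounds plus 3 SD, cutoff set per screening run (cut at about 20% in these data); inactive means the rest.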

Molecular target: Oxytocin receptor (Homo sapiens) (UniProt P30559)
Sequence (P30559 whole entry, looked up): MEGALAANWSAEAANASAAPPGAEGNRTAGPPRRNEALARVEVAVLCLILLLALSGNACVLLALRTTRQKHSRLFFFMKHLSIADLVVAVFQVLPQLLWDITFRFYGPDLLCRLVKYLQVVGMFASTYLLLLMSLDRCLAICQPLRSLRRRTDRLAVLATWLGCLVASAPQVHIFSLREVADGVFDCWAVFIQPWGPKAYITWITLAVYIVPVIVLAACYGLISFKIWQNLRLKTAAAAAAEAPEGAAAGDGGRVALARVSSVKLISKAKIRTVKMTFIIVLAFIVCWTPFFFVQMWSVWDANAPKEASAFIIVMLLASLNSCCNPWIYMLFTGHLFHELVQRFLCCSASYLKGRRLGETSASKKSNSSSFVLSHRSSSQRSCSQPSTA
Test: oxytocin receptor activation by calcium flux – fluorescence, CHO-OTR cells, Fluo-8 calcium, primary screen (AID 2435);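 further: peak over basal fluorescence ratio from a 100 s FLIPR kinetic read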
Conditions: Fluo-8 calcium fluorescence, at 3 µM, stronger effect = higher value

SMILES | activation
CC(Cc1ccccc1)NCCC(c1ccccc1)c1ccccc1 (stereo not given) | 23.9% (active)
O=C(c1cc2nc(-c3ccccc3)cc(-c3ccccc3)n2n1)N1CCC2(CC1)OCCO2 | -2.27%
O=C(Cc1ccc(Cl)cc1)NCCN1CCN(C(=O)Cc2ccc(Cl)cc2)CC1 | 1.31%
CC(Cc1ccccc1)NC=O (stereo not given) | -0.34%
CC(=O)NC(=O)NC(C)Cc1ccccc1 (stereo not given) | -0.72%
